# Measured values published in the supplement of paper PMC8728848.
# About 410 targets per protein were measured; listed, in parts, are those with the strongest signals and a random draw of the rest.
# Legend:
# Test in all cases: glycan array binding signal (z-score within array); higher = stronger binding
# [1] = tested on: Neu5Ac(a2-6)GalNAc(b1-4)GlcNAc6S; conditions: glycan notation: IUPAC condensed, linker removed
# In short: (§1)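 From the Consortium for Functional Glycomics database, 3228 arrays were curated, keeping only those whose protein sequence was available. Binding is given as a within-array Z-score averaged across arrays sharing a protein sequence and across linkers. Negative Z-scores can be read as non-binding.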
# [2] = tested on: Neu5Ac(a2-8)Neu5Ac(a2-8)Neu5Ac(a2-3)Gal(b1-4)Glc; conditions: glycan notation: IUPAC condensed, linker removed
# In short: as §1
# Neu5Ac(a2-6)GalNAc = conditions: glycan notation: IUPAC condensed, linker removed
# In short: as §1
# [3] = tested on: Neu5Ac(a2-6)GlcNAc(b1-4)GlcNAc; conditions: glycan notation: IUPAC condensed, linker removed
# In short: as §1
# [4] = tested on: Neu5Ac(a2-8)Neu5Ac(a2-3)Gal(b1-3)GalNAc(b1-4)[Neu5Ac(a2-3)]Gal(b1-4)Glc; conditions: glycan notation: IUPAC condensed, linker removed; mutation: R125K
# In short: as §1
# [5] = tested on: Neu5Ac(a2-8)Neu5Ac(a2-3)Gal(b1-4)GlcNAc; conditions: glycan notation: IUPAC condensed, linker removed; mutation: R125K
# In short: as §1
# [6] = tested on: Neu5Ac(a2-8)Neu5Ac(a2-3)Gal(b1-4)Glc; conditions: glycan notation: IUPAC condensed, linker removed
# In short: as §1
# [7] = tested on: Neu5Ac(a2-8)Neu5Ac(a2-8)Neu5Ac(a2-3)[GalNAc(b1-4)]Gal(b1-4)Glc; conditions: glycan notation: IUPAC condensed, linker removed
# In short: as §1
# [8] = tested on: Neu5Ac(a2-8)Neu5Ac(a2-3)[GalNAc(b1-4)]Gal(b1-4)Glc; conditions: glycan notation: IUPAC condensed, linker removed
# In short: as §1
# Regenerating Gene IV (Homo sapiens), Q9BYZ8, sequence (Q9BYZ8 whole entry, looked up): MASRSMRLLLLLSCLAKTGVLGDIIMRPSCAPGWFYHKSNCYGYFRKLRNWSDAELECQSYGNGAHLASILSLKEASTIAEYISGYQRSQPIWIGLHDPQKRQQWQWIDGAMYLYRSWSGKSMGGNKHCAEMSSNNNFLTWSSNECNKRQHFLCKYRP
# CHI3L1 (Homo sapiens), P36222, sequence (P36222 whole entry): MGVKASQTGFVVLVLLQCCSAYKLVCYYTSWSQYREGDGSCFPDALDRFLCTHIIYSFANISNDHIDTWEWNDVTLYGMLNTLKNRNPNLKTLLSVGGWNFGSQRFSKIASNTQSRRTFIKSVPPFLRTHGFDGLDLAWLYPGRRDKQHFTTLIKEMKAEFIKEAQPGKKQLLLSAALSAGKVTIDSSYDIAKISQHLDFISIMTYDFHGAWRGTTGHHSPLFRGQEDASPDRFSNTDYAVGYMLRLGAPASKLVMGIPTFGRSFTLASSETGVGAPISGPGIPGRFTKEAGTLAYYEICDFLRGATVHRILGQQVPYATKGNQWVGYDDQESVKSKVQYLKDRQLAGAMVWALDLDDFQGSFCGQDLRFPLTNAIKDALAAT
# PILRb (Mus musculus), Q2YSF2, sequence (Q2YSF2 entry or part of it): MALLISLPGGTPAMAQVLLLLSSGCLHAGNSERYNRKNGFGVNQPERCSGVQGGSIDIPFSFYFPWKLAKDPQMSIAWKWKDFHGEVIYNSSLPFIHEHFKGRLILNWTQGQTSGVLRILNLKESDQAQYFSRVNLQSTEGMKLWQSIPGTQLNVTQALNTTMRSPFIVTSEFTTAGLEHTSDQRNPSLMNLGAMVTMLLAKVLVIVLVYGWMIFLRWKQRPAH
# Neurocan (Homo sapiens), O14594, sequence (O14594 other isoform, or with tags, fused parts or gaps): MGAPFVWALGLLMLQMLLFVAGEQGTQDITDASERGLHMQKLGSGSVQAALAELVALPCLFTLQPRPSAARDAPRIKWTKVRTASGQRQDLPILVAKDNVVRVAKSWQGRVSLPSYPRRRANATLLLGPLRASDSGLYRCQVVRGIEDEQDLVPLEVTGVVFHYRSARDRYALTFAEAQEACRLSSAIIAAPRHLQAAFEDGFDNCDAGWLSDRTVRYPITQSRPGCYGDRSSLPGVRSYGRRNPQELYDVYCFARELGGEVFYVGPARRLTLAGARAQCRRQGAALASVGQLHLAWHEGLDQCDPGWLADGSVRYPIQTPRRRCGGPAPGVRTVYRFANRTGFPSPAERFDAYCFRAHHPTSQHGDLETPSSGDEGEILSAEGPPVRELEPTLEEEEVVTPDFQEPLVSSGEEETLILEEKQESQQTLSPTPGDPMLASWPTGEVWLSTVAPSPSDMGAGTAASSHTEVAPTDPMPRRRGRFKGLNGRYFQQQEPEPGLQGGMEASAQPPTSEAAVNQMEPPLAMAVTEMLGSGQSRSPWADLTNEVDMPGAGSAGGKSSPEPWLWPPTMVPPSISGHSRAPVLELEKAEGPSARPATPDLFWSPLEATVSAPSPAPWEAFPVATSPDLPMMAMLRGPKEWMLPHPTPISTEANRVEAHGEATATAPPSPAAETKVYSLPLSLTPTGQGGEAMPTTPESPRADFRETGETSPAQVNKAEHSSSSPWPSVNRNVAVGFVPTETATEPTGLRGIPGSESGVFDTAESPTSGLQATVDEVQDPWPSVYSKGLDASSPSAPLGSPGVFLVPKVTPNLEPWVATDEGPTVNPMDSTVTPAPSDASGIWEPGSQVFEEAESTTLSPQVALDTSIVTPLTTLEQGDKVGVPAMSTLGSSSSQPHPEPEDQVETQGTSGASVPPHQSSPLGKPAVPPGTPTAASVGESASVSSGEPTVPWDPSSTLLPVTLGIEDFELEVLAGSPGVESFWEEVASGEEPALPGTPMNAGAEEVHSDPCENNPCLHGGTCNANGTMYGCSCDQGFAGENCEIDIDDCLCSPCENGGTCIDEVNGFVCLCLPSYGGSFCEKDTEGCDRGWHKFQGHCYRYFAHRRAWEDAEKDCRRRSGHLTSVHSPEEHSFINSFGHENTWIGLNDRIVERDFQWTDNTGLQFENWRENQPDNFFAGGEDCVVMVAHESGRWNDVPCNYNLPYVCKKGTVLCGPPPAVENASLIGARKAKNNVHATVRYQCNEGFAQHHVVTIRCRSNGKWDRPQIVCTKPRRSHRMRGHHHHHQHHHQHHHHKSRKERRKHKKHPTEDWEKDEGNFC
# SRLC (Mus musculus), Q8VIF6, sequence (Q8VIF6 other isoform, or with tags, fused parts or gaps): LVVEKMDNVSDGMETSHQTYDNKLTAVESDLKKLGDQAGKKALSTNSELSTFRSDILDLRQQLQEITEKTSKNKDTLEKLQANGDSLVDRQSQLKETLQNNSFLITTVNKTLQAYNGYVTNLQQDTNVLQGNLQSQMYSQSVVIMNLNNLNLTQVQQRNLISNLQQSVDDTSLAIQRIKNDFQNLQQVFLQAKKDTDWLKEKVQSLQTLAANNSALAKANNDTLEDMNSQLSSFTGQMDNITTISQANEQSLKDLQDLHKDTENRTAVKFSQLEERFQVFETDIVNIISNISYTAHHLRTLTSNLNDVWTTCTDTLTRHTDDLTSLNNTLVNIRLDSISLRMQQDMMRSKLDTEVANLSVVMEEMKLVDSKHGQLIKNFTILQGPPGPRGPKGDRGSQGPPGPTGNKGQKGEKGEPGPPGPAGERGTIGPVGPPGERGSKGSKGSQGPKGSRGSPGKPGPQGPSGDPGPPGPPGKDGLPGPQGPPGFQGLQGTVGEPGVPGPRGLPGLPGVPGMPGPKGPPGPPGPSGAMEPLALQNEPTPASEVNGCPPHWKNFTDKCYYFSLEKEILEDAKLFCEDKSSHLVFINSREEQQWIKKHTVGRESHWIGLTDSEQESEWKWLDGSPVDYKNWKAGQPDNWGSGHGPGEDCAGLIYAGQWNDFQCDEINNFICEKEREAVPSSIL
# Avaren (Actinomycete K97), sequence (chain, as listed by the source): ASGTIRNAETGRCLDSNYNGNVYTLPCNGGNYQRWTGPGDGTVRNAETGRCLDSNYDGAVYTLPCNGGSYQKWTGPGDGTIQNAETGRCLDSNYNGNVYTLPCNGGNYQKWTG
substance,measurement,setting,value
"CHI3L1 (Homo sapiens), P36222",glycan array binding signal (z-score),[1],-0.113
same,glycan array binding signal (z-score),[2],-0.11
MpAFP RI GFP (Marinomonas primoryensis),glycan array binding signal (z-score),[1],-0.16
"Neurocan (Homo sapiens), O14594",glycan array binding signal (z-score),Neu5Ac(a2-6)GalNAc,0.364
"PILRb (Mus musculus), Q2YSF2",glycan array binding signal (z-score),[3],-0.085
same,glycan array binding signal (z-score),[2],-0.167
"Siglec-8 (Homo sapiens), Q9NYZ4",glycan array binding signal (z-score),[4],-0.164
same,glycan array binding signal (z-score),[5],-0.473
"SRLC (Mus musculus), Q8VIF6",glycan array binding signal (z-score),[6],-0.188
"Regenerating Gene IV (Homo sapiens), Q9BYZ8",glycan array binding signal (z-score),[6],0.532
same,glycan array binding signal (z-score),[7],-0.332
Avaren (Actinomycete K97),glycan array binding signal (z-score),[8],-0.117
